Measurements from PubChem BioAssay (Tox21).
Results filed as inconclusive are left out. Values without a mark were called inactive. The source made the active and inactive calls. Unless noted, the call rests on the fitted dose curve.

Target: Progesterone receptor (Homo sapiens) (UniProt P06401)
Test: qHTS assay to identify small molecule agonists of the progesterone receptor (PR) signaling pathway (AID 1346784); further: nearly all actives have a fitted effect of over 30% in size; further: potency means the concentration at half of the fitted maximal effect
Conditions: PR-UAS-bla HEK293T, beta-lactamase FRET ratio, 16 h; series mostly up to 92.4 µM; activation: at the top concentration
Outline: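 PR-UAS-bla HEK 293T cells carrying a UAS-driven beta-lactamase reporter were seeded in medium with 2% charcoal-stripped FBS, preincubated 6 hr at 37C, then exposed to compounds in DMSO for 16 hr; agonism was read by LiveBLAzer B/G FRET fluorescence.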
On the % scale 0 is the no-effect control and ±100 the full control effect.

Progesterone receptor (Homo sapiens), sequence (P06401 whole entry, looked up): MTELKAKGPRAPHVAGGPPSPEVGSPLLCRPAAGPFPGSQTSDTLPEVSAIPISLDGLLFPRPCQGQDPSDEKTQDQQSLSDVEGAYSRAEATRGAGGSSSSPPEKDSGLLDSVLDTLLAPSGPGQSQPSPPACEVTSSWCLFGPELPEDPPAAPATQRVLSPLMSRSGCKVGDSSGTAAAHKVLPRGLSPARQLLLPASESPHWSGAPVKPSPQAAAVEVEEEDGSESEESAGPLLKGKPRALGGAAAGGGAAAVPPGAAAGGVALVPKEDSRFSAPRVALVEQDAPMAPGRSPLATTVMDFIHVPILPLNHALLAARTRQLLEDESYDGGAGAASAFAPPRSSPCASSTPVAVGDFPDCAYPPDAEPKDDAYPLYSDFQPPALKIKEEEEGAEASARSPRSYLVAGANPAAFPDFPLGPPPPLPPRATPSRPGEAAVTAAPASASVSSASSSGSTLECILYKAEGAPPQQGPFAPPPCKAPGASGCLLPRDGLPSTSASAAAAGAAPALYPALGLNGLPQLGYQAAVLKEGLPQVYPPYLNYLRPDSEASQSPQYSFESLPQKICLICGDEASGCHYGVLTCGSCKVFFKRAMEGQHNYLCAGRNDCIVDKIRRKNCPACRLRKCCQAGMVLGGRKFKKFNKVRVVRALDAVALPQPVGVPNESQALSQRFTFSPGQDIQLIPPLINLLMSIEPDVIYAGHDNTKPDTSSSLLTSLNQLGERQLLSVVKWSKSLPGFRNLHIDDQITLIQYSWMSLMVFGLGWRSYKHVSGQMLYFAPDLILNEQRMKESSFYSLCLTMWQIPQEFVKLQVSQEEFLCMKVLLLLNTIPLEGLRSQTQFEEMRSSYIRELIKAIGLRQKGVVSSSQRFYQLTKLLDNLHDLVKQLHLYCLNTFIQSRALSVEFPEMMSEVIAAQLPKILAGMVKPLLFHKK

SMILES	activation	Potency
CCC1COC(=O)O1 (configuration not stated)	-0.865%	–
O=C1OC(=O)c2ccccc21	–	60.8 µM (active)
CCCOC(=O)CCCCC(=O)OCCC	-0.0366%	–
C=CCOCC(CO)(COCC=C)COCC=C	-1.44% [at 42.5 µM]	–
CC(C)COC(=O)/C=C/c1ccccc1	0.339%	–
OCCCCCCCl	-0.481%	–
COCC(=O)Nc1c(I)c(C(=O)NCC(O)CO)c(I)c(C(=O)N(C)CC(O)CO)c1I (configuration not stated)	2.34% [at 42.5 µM]	–
N#CCCOCCOCCC#N	0.172%	–
CNC(=O)NC	0.445%	–
O=C(O)/C=C/c1ccccc1	0.4%	–
C=CCOc1c(Br)cc(Br)cc1Br	4.09%	–
CC(CC(=O)O)CC(C)(C)C (configuration not stated)	-1.51%	–
COC(=O)CCC(=O)O	0.0318%	–
O=C1OC(=O)c2cc(Oc3ccc4c(c3)C(=O)OC4=O)ccc21	1.97%	–
CCCCCC1Nc2cc(C(F)(F)F)c(S(N)(=O)=O)cc2S(=O)(=O)N1 (configuration not stated)	-1.28% [at 42.5 µM]	–
COC(OC)C(C)c1ccccc1 (configuration not stated)	4.62%	–
Nc1ccc(S(=O)(=O)NC(=O)c2ccccc2)cc1	-1.19% [at 42.5 µM]	–
Nc1nc(=O)n([C@@H]2O[C@H](CO)[C@@H](O)[C@@H]2F)cc1I	2.88% [at 42.5 µM]	–
CCCCCCCC/C=C\CCCCCCCC(=O)OC[C@@H](O)[C@H]1OC[C@H](O)[C@H]1O	5.49%	–

SMILES	activation	Potency
O=[Si]=O	1.51%	–
COc1ccc(NS(=O)(=O)c2ccc(N)cc2)nn1	1.69% [at 42.5 µM]	–
O=C(Oc1ccccc1C(=O)O)c1ccccc1O	0.0445% [at 42.5 µM]	–
FC(F)(F)/C(=N\OCC1OCCO1)c1ccc(Cl)cc1	-0.314%	–
CCCCOC(=O)C(C)OC(=O)CCC (configuration not stated)	0.466%	–
CCCCCCCCC(=O)OCC	-0.199%	–
CCC(=O)c1ccc(O)cc1	-1.86% [at 42.5 µM]	–
CCCCOC(=O)[C@@H](C)Oc1ccc(Oc2ccc(C(F)(F)F)cn2)cc1	0.362%	–
CCc1nccnc1C	0.648%	–
CC1=NN(c2ccc(S(=O)(=O)O)cc2)C(=O)C1N=Nc1ccccc1 (configuration not stated)	-2.93%	–
Nc1cc(Cl)cc(S(=O)(=O)O)c1O	1.09%	–
CCN1CN(CC)CN(CC)C1	0.847%	–
CC(C)CCCC(C)CC=O (configuration not stated)	-0.467%	–
CCC(O)C(C)(C)C (configuration not stated)	-1.75%	–
CC(C)C(=O)c1ccccc1	0.0315%	–
O=P(O)(O)OCC(O)CO (configuration not stated)	-0.116% [at 42.5 µM]	–
CCN(CCC#N)c1ccccc1	0.314%	–
CC(=O)/C=C/c1ccco1	-2.3%	–

Target: Progesterone receptor (Homo sapiens) (UniProt P06401)
Test: qHTS assay to identify small molecule antagonists of the progesterone receptor (PR) signaling pathway (AID 1346795; active means well fitted inhibition curve with a large enough effect in the signal ratio in the repeat runs, not every such curve was filed as active; the % refers to the signal ratio)
Conditions: PR-UAS-bla HEK293T, beta-lactamase FRET ratio, 16 h; series mostly up to 92.4 µM; activity change, negative = inhibition: at the top concentration
Outline: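 PR-UAS-bla HEK293T cells carrying a UAS-driven beta-lactamase reporter were plated in medium with 2% charcoal-stripped FBS and rested 6 hr at 37C. Compounds were added with 1 nM R5020 (final) for 16 hr, then FRET substrate loaded 2 hr at room temperature.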

SMILES	activity change, negative = inhibition
CCC1COC(=O)O1 (configuration not stated)	2.38%
O=C1OC(=O)c2ccccc21	5.16%
CCCOC(=O)CCCCC(=O)OCCC	5.13%
C=CCOCC(CO)(COCC=C)COCC=C	-0.618% [at 42.5 µM]
CC(C)COC(=O)/C=C/c1ccccc1	-1.84%
OCCCCCCCl	-0.864%
COCC(=O)Nc1c(I)c(C(=O)NCC(O)CO)c(I)c(C(=O)N(C)CC(O)CO)c1I (configuration not stated)	5.54% [at 42.5 µM]
N#CCCOCCOCCC#N	14.2%
COC(/C=C(\C)CCC=C(C)C)OC	16%
CNC(=O)NC	7.73%
O=C(O)/C=C/c1ccccc1	7.19%
CC(CC(=O)O)CC(C)(C)C (configuration not stated)	5%
COC(=O)CCC(=O)O	9.8%
O=C1OC(=O)c2cc(Oc3ccc4c(c3)C(=O)OC4=O)ccc21	-0.213%
CCCCCC1Nc2cc(C(F)(F)F)c(S(N)(=O)=O)cc2S(=O)(=O)N1 (configuration not stated)	4.05% [at 42.5 µM]
COC(OC)C(C)c1ccccc1 (configuration not stated)	4.18%
Nc1ccc(S(=O)(=O)NC(=O)c2ccccc2)cc1	11.9% [at 42.5 µM]
Nc1nc(=O)n([C@@H]2O[C@H](CO)[C@@H](O)[C@@H]2F)cc1I	4.57% [at 42.5 µM]

SMILES	activity change, negative = inhibition
CCCCCCCC/C=C\CCCCCCCC(=O)OC[C@@H](O)[C@H]1OC[C@H](O)[C@H]1O	3.24%
O=[Si]=O	7.53%
COc1ccc(NS(=O)(=O)c2ccc(N)cc2)nn1	14% [at 42.5 µM]
O=C(Oc1ccccc1C(=O)O)c1ccccc1O	13.7% [at 42.5 µM]
FC(F)(F)/C(=N\OCC1OCCO1)c1ccc(Cl)cc1	1.64%
CCCCOC(=O)C(C)OC(=O)CCC (configuration not stated)	11.4%
CCCCCCCCC(=O)OCC	6.46%
CCC(=O)c1ccc(O)cc1	5.77% [at 42.5 µM]
CCCCOC(=O)[C@@H](C)Oc1ccc(Oc2ccc(C(F)(F)F)cn2)cc1	-1.6%
CC1=NN(c2ccc(S(=O)(=O)O)cc2)C(=O)C1N=Nc1ccccc1 (configuration not stated)	4.41%
Nc1cc(Cl)cc(S(=O)(=O)O)c1O	-9.96%
CCN1CN(CC)CN(CC)C1	1.54%
CC(C)CCCC(C)CC=O (configuration not stated)	2.2%
CCC(O)C(C)(C)C (configuration not stated)	-4.62%
CC(C)C(=O)c1ccccc1	0.829%
O=P(O)(O)OCC(O)CO (configuration not stated)	4.99% [at 42.5 µM]
CC(=O)/C=C/c1ccco1	11.6%

Test system: not listed separately
Test: qHTS assay to identify small molecule antagonists of the progesterone receptor (PR) signaling pathway - cell viability counter screen (AID 1346798; active means well fitted cell-killing curve with a large enough effect in the repeat runs; further: nearly all actives have a fitted effect of over 50% in size)
Conditions: PR-UAS-bla HEK293T viability, CellTiter-Glo luminescence, 16 h; series mostly up to 92.4 µM; activity change, negative = cytotoxicity: at the top concentration
Outline: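 PR-UAS-bla HEK293T cells in medium with 2% charcoal-stripped FBS were treated with compounds plus R5020 for 16 hr at 37C. Cell viability was then read by CellTiter-Glo luminescence after 30 min at room temperature in the same wells.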

SMILES	activity change, negative = cytotoxicity
CCC1COC(=O)O1 (configuration not stated)	6.2%
O=C1OC(=O)c2ccccc21	14.5%
CCCOC(=O)CCCCC(=O)OCCC	-2.62%
C=CCOCC(CO)(COCC=C)COCC=C	-17.5% [at 42.5 µM]
CC(C)COC(=O)/C=C/c1ccccc1	-2.18%
OCCCCCCCl	-1.65%
COCC(=O)Nc1c(I)c(C(=O)NCC(O)CO)c(I)c(C(=O)N(C)CC(O)CO)c1I (configuration not stated)	3.59% [at 42.5 µM]
N#CCCOCCOCCC#N	-1.33%
COC(/C=C(\C)CCC=C(C)C)OC	-6.48%
CNC(=O)NC	17.8%
O=C(O)/C=C/c1ccccc1	7.85%
C=CCOc1c(Br)cc(Br)cc1Br	-8.34%
CC(CC(=O)O)CC(C)(C)C (configuration not stated)	3.22%
COC(=O)CCC(=O)O	0.205%
O=C1OC(=O)c2cc(Oc3ccc4c(c3)C(=O)OC4=O)ccc21	3.19%
CCCCCC1Nc2cc(C(F)(F)F)c(S(N)(=O)=O)cc2S(=O)(=O)N1 (configuration not stated)	0.712% [at 42.5 µM]
COC(OC)C(C)c1ccccc1 (configuration not stated)	8.94%
Nc1ccc(S(=O)(=O)NC(=O)c2ccccc2)cc1	-11.7% [at 42.5 µM]

SMILES	activity change, negative = cytotoxicity
CCCCCCCC/C=C\CCCCCCCC(=O)OC[C@@H](O)[C@H]1OC[C@H](O)[C@H]1O	3.17%
O=[Si]=O	1.34%
COc1ccc(NS(=O)(=O)c2ccc(N)cc2)nn1	-2.1% [at 42.5 µM]
O=C(Oc1ccccc1C(=O)O)c1ccccc1O	-2.6% [at 42.5 µM]
FC(F)(F)/C(=N\OCC1OCCO1)c1ccc(Cl)cc1	17.9%
CCCCOC(=O)C(C)OC(=O)CCC (configuration not stated)	8.14%
CCCCCCCCC(=O)OCC	5.07%
CCC(=O)c1ccc(O)cc1	2.75% [at 42.5 µM]
CCCCOC(=O)[C@@H](C)Oc1ccc(Oc2ccc(C(F)(F)F)cn2)cc1	47.9%
CCc1nccnc1C	10.8%
CC1=NN(c2ccc(S(=O)(=O)O)cc2)C(=O)C1N=Nc1ccccc1 (configuration not stated)	-6.84%
Nc1cc(Cl)cc(S(=O)(=O)O)c1O	2.18%
CC(C)CCCC(C)CC=O (configuration not stated)	-3.92%
CCC(O)C(C)(C)C (configuration not stated)	-5.76%
CC(C)C(=O)c1ccccc1	-5.04%
O=P(O)(O)OCC(O)CO (configuration not stated)	-4.74% [at 42.5 µM]
CC(=O)/C=C/c1ccco1	1.19%
